The source of these data is PubChem BioAssay (NCI).

About 83,000 compounds went through this panel and 20% of them were active in at least one assay; those are over-represented in the sample as a whole.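 The endpoint reported here, percent growth, reads 100 for growth as untreated, 0 for no net growth and -100 for all cells dead.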 A number with no mark means an inactive call. The source made the active and inactive calls. Rule for the calls: active = growth percent below 10; inactive = the rest.

Test systems include NCI-H23 lung; NCI-H322M lung; HOP-62 NSCLC; NCI-H460 lung; HOP-92 NSCLC; NCI-H522 lung; A549/ATCC NSCLC; 786-0 renal; COLO 205 colon; DU-145 prostate; K-562 leukemia; MALME-3M melanoma; MDA-MB-231 breast; SF-268 CNS; SF-295 CNS; SF-539 CNS; UACC-257 melanoma; M14 melanoma; HCT-15 colon; RXF 393 renal.
What all share (assay): NCI-60 one-dose screen, 48 h (100 = growth as untreated, 0 = no growth, -100 = all killed)
Holding throughout (details): 10 µM unless noted

For `COc1cccc(C(=O)Cn2cc(/C=C(\C#N)S(=O)(=O)c3ccccc3)c3ccccc32)c1`, the growth in the assay on NCI-H23 lung was 90.4%; in the assay with NCI-H322M lung, 96.7%; with HOP-62 NSCLC it was 83.1%; in the assay with NCI-H460 lung, 57.5%; in the assay on HOP-92 NSCLC it was 68.8%; in the assay on NCI-H522 lung, 88%. Further, the growth with A549/ATCC NSCLC was 93.1%; in the assay with 786-0 renal it was 99.3%; in the assay with COLO 205 colon, 90.7%; in the assay with DU-145 prostate it was 105%; in the assay with K-562 leukemia it was 79.2%; in the assay with MALME-3M melanoma, 108%. Also, the growth in the assay with MDA-MB-231 breast is 102%; in the assay with SF-268 CNS, 93.7%; in the assay with SF-295 CNS it was 88.8%; in the assay with SF-539 CNS, 90.5%; in the assay on UACC-257 melanoma it was 89.9%; with M14 melanoma, 86.5%. For the same compound, the growth with HCT-15 colon was 110%.
On to `COc1ccc(/C=C2\SC(=Nc3ccccc3)NC2=O)cc1`, for which the growth is 21.6% in the assay on NCI-H23 lung; -53.9% (active) in the assay on NCI-H322M lung; -95.3% (active) with HOP-62 NSCLC; -79.4% (active) with NCI-H460 lung; -64.5% (active) in the assay with HOP-92 NSCLC; -85.6% (active) in the assay on NCI-H522 lung. The growth in the assay with A549/ATCC NSCLC was -74.8% (active); in the assay with 786-0 renal it was -92.8% (active); in the assay with COLO 205 colon, -94.3% (active); in the assay on DU-145 prostate it was -50.8% (active); with K-562 leukemia it was -64.2% (active); in the assay with MALME-3M melanoma, -86% (active). Also, the growth with MDA-MB-231 breast is -83% (active); with RXF 393 renal, -95.5% (active); in the assay on SF-268 CNS, -82.5% (active); in the assay on SF-539 CNS it was -96.2% (active); in the assay with UACC-257 melanoma, -91.8% (active); with M14 melanoma, -79.8% (active). In the assay with HCT-15 colon, the growth is -44.5% (active).
As to `COc1cc([C@@H]2NC(=O)NC(C)=C2C(=O)Nc2nc(-c3ccc(Cl)cc3)cs2)ccc1O`, the growth in the assay with NCI-H23 lung is 96.3%; in the assay on NCI-H322M lung, 95.4%; in the assay on HOP-62 NSCLC, 86.1%; in the assay with NCI-H460 lung it was 102%; with HOP-92 NSCLC it was 103%; in the assay with NCI-H522 lung, 84%. Further, the growth with A549/ATCC NSCLC was 97.1%; in the assay on 786-0 renal, 98.4%; with COLO 205 colon, 116%; with DU-145 prostate, 102%; with K-562 leukemia, 99.9%; in the assay on MALME-3M melanoma it was 95.4%. For the same compound, the growth in the assay with MDA-MB-231 breast is 92.6%; in the assay on SF-268 CNS it was 94%; with SF-295 CNS, 98.2%; in the assay with SF-539 CNS it was 95.7%; in the assay on UACC-257 melanoma it was 104%; with M14 melanoma, 94.2%. Further, the growth in the assay with HCT-15 colon is 100%.
For the compound `N#C/C(=C\c1c(-c2ccccc2)[nH]c2ccccc12)C(=O)c1ccccc1`, the growth in the assay on NCI-H23 lung was 47.9%; with NCI-H322M lung, 53.3%; in the assay with HOP-62 NSCLC, 43%; in the assay on NCI-H460 lung it was 18.9%; in the assay with HOP-92 NSCLC it was 77.5%; in the assay on NCI-H522 lung, 57.1%. The growth in the assay on A549/ATCC NSCLC is 50.2%; in the assay on 786-0 renal it was 50.1%; with COLO 205 colon, 25.6%; in the assay with DU-145 prostate it was 31.7%; with K-562 leukemia it was 21.6%; in the assay on MALME-3M melanoma, 70.9%. For the same compound, the growth in the assay on MDA-MB-231 breast is 71.3%; in the assay with SF-268 CNS, 53.6%; with SF-295 CNS, 37.1%; with SF-539 CNS it was 21.7%; in the assay with UACC-257 melanoma, 61.6%; in the assay on M14 melanoma it was 37.6%. In addition, the growth in the assay on HCT-15 colon was 42.1%.
For the compound `O=CCCCC(O)C=O` (stereo not drawn), the growth with NCI-H23 lung is 96.3%; in the assay with NCI-H322M lung, 109%; with HOP-62 NSCLC it was 95%; with NCI-H460 lung it was 101%; in the assay with HOP-92 NSCLC it was 107%; in the assay with NCI-H522 lung, 107%. Also, the growth was 105% in the assay with A549/ATCC NSCLC; 97.5% in the assay with 786-0 renal; 100% in the assay on COLO 205 colon; 106% in the assay on DU-145 prostate; 103% in the assay on K-562 leukemia; 104% with MALME-3M melanoma. The growth in the assay with MDA-MB-231 breast is 115%; in the assay with RXF 393 renal, 102%; with SF-268 CNS, 106%; in the assay on SF-539 CNS it was 105%; with UACC-257 melanoma, 106%; with M14 melanoma, 105%. Also, the growth in the assay with HCT-15 colon is 108%.
Take `CCCCc1ccc(NS(=O)(=O)c2cc3c4c(c2)CCN4C(=O)CC3)cc1`: the growth in the assay on NCI-H23 lung was 21.2%; in the assay with NCI-H322M lung it was 32.7%; in the assay on HOP-62 NSCLC, 8.96% (active); in the assay with NCI-H460 lung, 4.33% (active); with HOP-92 NSCLC, 3.41% (active); with NCI-H522 lung it was 13.9%. For the same compound, the growth with A549/ATCC NSCLC was 10.6%; in the assay on 786-0 renal, -1.95% (active); with COLO 205 colon it was 14.5%; in the assay with DU-145 prostate it was 16.4%; in the assay on K-562 leukemia, 7.56% (active); in the assay on MALME-3M melanoma, 17.8%. For the same compound, the growth is 35.7% with MDA-MB-231 breast; 32.5% with RXF 393 renal; 5.78% (active) with SF-268 CNS; 7.3% (active) with SF-539 CNS; 16.3% in the assay on UACC-257 melanoma; -12.8% (active) in the assay on M14 melanoma. For the same compound, the growth in the assay with HCT-15 colon was 32.6%.
Consider `CCOC(=O)c1cnc2c(C)cccc2c1Nc1ccc(C(C)=O)cc1`, for which the growth was 32.1% in the assay on NCI-H23 lung; 42.7% in the assay with NCI-H322M lung; -76.6% (active) in the assay with HOP-62 NSCLC; -68.6% (active) in the assay with NCI-H460 lung; -1.13% (active) with HOP-92 NSCLC; -78.5% (active) with NCI-H522 lung. Further, the growth with A549/ATCC NSCLC is -60.9% (active); in the assay with 786-0 renal, 8.84% (active); in the assay with COLO 205 colon, -91.5% (active); with DU-145 prostate, 22%; with K-562 leukemia it was -21.5% (active); in the assay with MALME-3M melanoma, -81% (active). The growth with MDA-MB-231 breast was 11.2%; in the assay on RXF 393 renal, -54.5% (active); in the assay with SF-268 CNS it was 43.5%; in the assay with SF-295 CNS it was -82.2% (active); in the assay on SF-539 CNS it was -44.9% (active); in the assay on UACC-257 melanoma, -58.4% (active). Moreover, the growth with M14 melanoma was -67.6% (active); in the assay on HCT-15 colon it was 0.0229% (active).
In the case of `O=S(=O)(c1ccccc1)n1cc2c(c1-c1ccccc1)CCc1sc(Nc3ccccc3)nc1-2`, the growth in the assay with NCI-H23 lung was 92.8%; in the assay with NCI-H322M lung it was 75.6%; in the assay with HOP-62 NSCLC it was 112%; in the assay on NCI-H460 lung, 86.6%; with HOP-92 NSCLC, 86.6%; in the assay with NCI-H522 lung, 77.7%. For the same compound, the growth is 75.2% with A549/ATCC NSCLC; 89.7% in the assay with 786-0 renal; 103% in the assay with COLO 205 colon; 90.1% in the assay on DU-145 prostate; 63.7% in the assay with K-562 leukemia; 105% in the assay with MALME-3M melanoma. In addition, the growth with MDA-MB-231 breast is 79.4%; in the assay with RXF 393 renal, 87%; in the assay with SF-268 CNS, 86.7%; with SF-539 CNS, 106%; in the assay on UACC-257 melanoma, 96.5%; in the assay on M14 melanoma, 87.8%. The growth in the assay with HCT-15 colon is 83.8%.
